PubChem BioAssay (EPA / NIEHS)
Values joined by “and” are separate entries in the source; they are usually repeats but may differ in a detail not shown here. Equal entries are not always repeated. A structure can be active in one record and inactive in another. Active and inactive are the calls of the source. How the source made its calls: active means hit-call score of the fitted dose curve at least 0.9, where 1 is the maximum; inactive means score below 0.9.

Biological target: X-box-binding protein 1 (Homo sapiens) (UniProt P17861)
Sequence (P17861 whole entry, looked up): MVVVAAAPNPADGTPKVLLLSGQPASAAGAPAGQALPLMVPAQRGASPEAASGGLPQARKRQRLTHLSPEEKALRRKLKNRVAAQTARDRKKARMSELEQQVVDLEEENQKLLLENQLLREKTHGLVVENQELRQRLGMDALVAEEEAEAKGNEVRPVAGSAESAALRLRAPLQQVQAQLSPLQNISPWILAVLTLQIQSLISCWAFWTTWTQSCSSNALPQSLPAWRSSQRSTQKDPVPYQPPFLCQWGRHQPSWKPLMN
Assay: ATG_Xbp1_CIS: Attagene CIS-FACTORIAL HepG2 Assay for human X-box Binding Protein 1 (XBP1) (AID 2282972)
Details: HepG2 XBP1 cis-element reporter, Attagene multiplex; actives raise or lower the signal
In short: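 Human hepatoma HepG2, cis-element reporter system, 24 h treatment; mRNA quantified by RT-PCR/CE fluorescence; fit relative to DMSO.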

Row | Compound | outcome | AC50
1 | C[C@]12CC[C@@H]3c4ccc(O)cc4C[C@@H](CCCCCCCCCS(=O)CCCC(F)(F)C(F)(F)F)[C@H]3[C@@H]1CC[C@@H]2O (stereo partly specified) | inactive | 
2 | COC(=O)c1cccc(C)c1S(=O)(=O)NC(=O)Nc1nc(OCC(F)(F)F)nc(N(C)C)n1 | inactive | 
3 | CC1(C)C(C=C(Cl)Cl)C1C(=O)OCc1cccc(Oc2ccccc2)c1 (stereo unspecified) | inactive | 
4 | CCC(C)OC(=O)N1CCCCC1CCO (stereo unspecified) | inactive | 
5 | CCC(O)=C1C(=O)CC(C(=O)O)CC1=O (stereo unspecified) | inactive | 
6 | CCOC(=O)c1ccc(O)cc1 | inactive | 100 µM (active)
7 | O=C(O)C1(C(=O)Nc2ccc(Cl)cc2Cl)CC1 | inactive | 
8 | c1ccc(Nc2ccccc2)cc1 | inactive | 
9 | CC(C)(c1ccc(O)cc1)c1ccc(O)cc1 | inactive | 
10 | CCCCOC(=O)[C@@H](C)Oc1ccc(Oc2ccc(C(F)(F)F)cn2)cc1 | inactive | 
11 | COC(=O)c1ccccc1S(=O)(=O)NC(=O)Nc1nc(OC(F)F)cc(OC(F)F)n1 | inactive | 
12 | COC(=O)c1ccc(CNS(C)(=O)=O)cc1S(=O)(=O)NC(=O)Nc1nc(OC)cc(OC)n1 | inactive | 
13 | CC(C)CCCCCCc1ccc(O)cc1 | inactive | 16.6 µM (active) and 19.4 µM (active) and 18.5 µM (active)
14 | CCOC(=O)NCCOc1ccc(Oc2ccccc2)cc1 | inactive | 
15 | O=C(O)c1ccccc1 | inactive | 
16 | CCCN(CCC)c1c([N+](=O)[O-])cc(C(F)(F)F)c(N)c1[N+](=O)[O-] | inactive | 
17 | N#CSCSc1nc2ccccc2s1 | inactive | 14.3 µM (active)
18 | CCN(Cc1c(F)cccc1Cl)c1c([N+](=O)[O-])cc(C(F)(F)F)cc1[N+](=O)[O-] | inactive | 
